The list is not random: actives were taken first. Their share in the collection is about 7.8%.
Marburg entry inh: qHTS for inhibitors of binding or entry into cells for Marburg Virus; Marburg virus pseudotyped entry inhibition, cell reporter; Potency, µM (top dose mostly 37.8 µM), without a hit: at the highest dose activity change, negative = inhibition, most hits filed as inhibitors; 1.8% of 300,000 active; calls by dose curve; tested in HEK293 cells; also: potency is read from the fitted curve at half-maximal effect
HCMV inh: qHTS Assay for inhibitors of the human cytomegalovirus (HCMV); HFF cells, HCMV-luciferase reporter, 72 h; active compounds read low; activity change, negative = inhibition, % at 57.5 µM; 4.5% of 410,000 active; in the data active = activity change below about -60%; inconclusive = no clear call, values can overlap the other calls; inactive = above about -39%
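After 16 h attachment at 37C, HFF cells received test compound and HCMV-luciferase (1 PFU/cell); reporter luminescence read 72 h later, data normalized against buffer-only and known inhibitor Salinomycin.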
HCV inh: qHTS Assay for Inhibitors of Hepatitis C Virus (HCV) | Potency, µM (series often up to 41.8 µM), for inactives: at the top dose activity change, negative = inhibition, most hits filed as inhibitors | AID 651820, 2012 | 3.4% of 340,000 active | Huh7.5.1 HCVcc-Cre infection, luciferase reporter, 44 h; active = well fitted inhibition curve with a large enough effect; inconclusive = small, poorly fitted or top-dose-only effect, or another doubt; inactive = no such curve, though single readings can be large or run the other way; also: potency is read from the fitted curve at half-maximal effect
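Infectious HCVcc-Cre (~0.5 moi) was added to cells just after compound, with cells seeded 4 h earlier at 1,000 per well. Luciferase activity after 44 h culture reported infection; substrate was incubated 15 min at room temperature before reading.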
VACV mCherry inh: qHTS for Stage-Specific Inhibitors of Vaccinia Orthopoxvirus: mCherry Reporter Primary qHTS; Vaccinia virus mCherry reporter infection, fluorescence; Potency, µM (titrated, usually from 36.5 µM), without a hit: at the highest dose activity change, negative = inhibition, most hits filed as inhibitors; 0.63% of 310,000 active; AID 720579, 2013; calls by dose curve; tested in A549 cells; also: potency is read from the fitted curve at half-maximal effect; nearly all actives have a fitted effect of over 35% in size
VACV Venus inh: qHTS for Stage-Specific Inhibitors of Vaccinia Orthopoxvirus: Venus Reporter Primary qHTS; 0.46% of 330,000 active; AID 720580, 2013; Vaccinia virus Venus reporter expression, fluorescence; Potency, µM (highest dose often 36.5 µM), inactives show at the highest dose activity change, negative = inhibition, usual class: inhibitors; calls by dose curve; tested in A549 cells; also: potency is read from the fitted curve at half-maximal effect; nearly all actives have a fitted effect of over 30% in size
Lassa entry inh: qHTS for Inhibitors of binding or entry into cells for Lassa Virus. Lassa virus pseudotype entry inhibition, cell reporter. Potency, µM (series often up to 37.9 µM), inactives show top-dose activity change, negative = inhibition, most hits filed as inhibitors. 1.2% of 300,000 active; calls by dose curve; tested in HEK293 cells; also: potency is read from the fitted curve at half-maximal effect; nearly all actives have a fitted effect of over 50% in size
* hit, by the source's call; [ ] = remark or other dose. % is scaled to controls: 0 for no effect and ±100 for the full control effect.

For Cc1cc(C(=O)N/N=C/c2ccc([N+](=O)[O-])o2)c(C)o1 the results were HCMV inh -60.7* and HCV inh inconclusive.
CCCS(=O)(=O)NCCc1cc2c(OC)ccc(OC)c2[nH]c1=O was read as Marburg entry inh 23.1%, HCMV inh -77.2*, HCV inh -4.2%, VACV mCherry inh -19.0%, VACV Venus inh -11.8% and Lassa entry inh 7.5%.
Screening Cc1cc2ncc(-c3cccc(Br)c3)nc2cc1C returned HCMV inh 132.9.
C#C[C@]1(O)CCC2C3C(=O)C=C4C(Cl)=CCC[C@]4(C)C3CC[C@@]21C (stereo not given in full) was read as Marburg entry inh -5.9%[46.1 µM], HCMV inh -79.7*, HCV inh 4.2%, VACV mCherry inh inconclusive, VACV Venus inh inconclusive and Lassa entry inh -0.4%[46.1 µM].
`CC(=O)Nc1ccc(S(=O)(=O)NCC2CCC(C(=O)NCCc3ccc(C)cc3)CC2)cc1` (stereo not given) gave HCMV inh -1.7, VACV mCherry inh 3.9%, VACV Venus inh -6.3% and Lassa entry inh 7.4%[46.1 µM].
`Clc1ccc(-c2csc3ncnc(NCCN4CCOCC4)c23)cc1` gave Marburg entry inh inconclusive, HCMV inh -75.0*, HCV inh inconclusive, VACV mCherry inh -27.3%, VACV Venus inh inconclusive and Lassa entry inh inconclusive.
`COc1ccc(OC)c(NC(=O)c2cnc(N3CCCCC3)c3ccccc23)c1` gave HCMV inh 10.2, VACV mCherry inh -13.5%, VACV Venus inh -10.4% and Lassa entry inh -27.7%[46.1 µM].
`COc1ccc(Cc2nc3ccc(C(=O)N(C)Cc4nccs4)cc3o2)cc1OC` gave HCMV inh -64.9* and HCV inh inconclusive.
For Cc1cc(C)cc(-n2ccnc2SCC(=O)Nc2ccc(C)c(Cl)c2)c1 the results were HCMV inh -21.3, VACV mCherry inh -17.7%, VACV Venus inh 2.5% and Lassa entry inh 16.0%[46.1 µM].
`Cc1cc(O)ccc1Nc1nc(-c2cccs2)cs1` gave Marburg entry inh inconclusive, HCMV inh 28.5, HCV inh inconclusive, VACV mCherry inh inconclusive, VACV Venus inh inconclusive and Lassa entry inh inconclusive.
Screening CCCCN(CC)CCCNC(=O)Cn1ncc2c3ccccc3n(Cc3ccccc3F)c2c1=O returned Marburg entry inh inconclusive, HCMV inh inconclusive, VACV mCherry inh -25.0%, VACV Venus inh -26.1% and Lassa entry inh -1.9%[46.1 µM].
`COc1ccccc1Nc1nc(NCC2CCCO2)c2ccccc2n1` (stereo not given) gave Marburg entry inh inconclusive, HCMV inh inconclusive, HCV inh 10µM*, VACV mCherry inh -27.0%, VACV Venus inh -11.7% and Lassa entry inh inconclusive.
Screening O=C(Nc1ccccc1Sc1ccccc1)c1cnn2c1NC(=C1CC1)C=C2C(F)F returned VACV mCherry inh -13.6% and VACV Venus inh -20.3%.
Screening Cc1ccc(NS(=O)(=O)c2cc(-c3cnc(C4CC4)o3)ccc2C)cc1Cl returned HCMV inh -64.2*, VACV mCherry inh -17.2%, VACV Venus inh -23.3% and Lassa entry inh inconclusive.
For COc1ccccc1CNc1nc(NCc2ccccc2)nc2ccsc12 the results were HCMV inh inconclusive, VACV mCherry inh -18.2% and VACV Venus inh inconclusive.
Screening COc1ccc(-c2nc(-c3ccc(Br)o3)no2)cc1OC returned HCMV inh -3.7, HCV inh inconclusive, VACV mCherry inh -17.4% and VACV Venus inh -24.3%.
For CN(C)c1nc(Nc2ccccc2)nc(N(C)C)n1 the results were Marburg entry inh 3.55µM*, HCMV inh 50.4, HCV inh inconclusive, VACV mCherry inh -14.4%, VACV Venus inh -10.9% and Lassa entry inh 22.1%.
`Cc1nnc2n1N=CC=C(c1ccccc1)S2` gave Marburg entry inh inconclusive, HCMV inh -99.0*, HCV inh inconclusive and Lassa entry inh inconclusive.
For Cc1ccc(CNc2ncnc3c2nc2n3CCCC2)cc1 the results were HCMV inh -15.6, VACV mCherry inh -5.1%, VACV Venus inh -14.5% and Lassa entry inh -9.8%[46.1 µM].
Screening c1ccc(Nc2cccc(Nc3ccccc3)n2)cc1 returned Marburg entry inh 0.8%[46.1 µM], HCMV inh -24.4, HCV inh 7.08µM*, VACV mCherry inh inconclusive, VACV Venus inh -22.4% and Lassa entry inh 36.0%.
Screening Cc1ccc(S(=O)(=O)Nc2c(C)cc([N+](=O)[O-])cc2C)cc1 returned Marburg entry inh -2.9%, HCMV inh 15.0, HCV inh 2.2%, VACV mCherry inh -22.1%, VACV Venus inh -17.5% and Lassa entry inh 0.2%.
S=c1[nH]nc(CN2CCCC2)n1Cc1ccccc1 was read as Marburg entry inh inconclusive, HCMV inh -22.3, HCV inh 6.8%, VACV mCherry inh inactive, VACV Venus inh 1.0% and Lassa entry inh 13.3%.
Screening Cc1ccc(S(=O)(=O)N2CCOCC2)cc1NC(=O)c1cc2ccccc2oc1=O returned Marburg entry inh 11.6%[46.1 µM], HCMV inh -101.4*, HCV inh 8.4%, VACV mCherry inh -11.4%, VACV Venus inh -9.0% and Lassa entry inh 7.2%[46.1 µM].
Screening COC(=O)C1CCN(C(=O)c2oc3c(Cl)cc(C)cc3c2C)CC1 returned HCMV inh 17.1 and HCV inh -22.3%.
`CCN(CC)S(=O)(=O)c1cc(NC(=O)CSCc2c(C)noc2C)ccc1C` gave Marburg entry inh inconclusive, HCMV inh -17.2, HCV inh inconclusive, VACV mCherry inh -6.1%, VACV Venus inh -2.6% and Lassa entry inh 2.82µM*.
Screening O=C(Cc1ccccc1[N+](=O)[O-])Nc1ccccc1C(=O)N1CCOCC1 returned Marburg entry inh 18.5%[46.1 µM], HCMV inh 23.9, HCV inh -6.4%, VACV mCherry inh -1.6%, VACV Venus inh -9.7% and Lassa entry inh 10µM*.
Screening COc1ccc(CNC(=O)CN2C(=O)NC(C)(c3ccc(C(C)(C)C)cc3)C2=O)cc1 (stereo not given) returned Marburg entry inh inconclusive, HCMV inh -36.6, HCV inh -16.4%, VACV mCherry inh inconclusive, VACV Venus inh -22.0% and Lassa entry inh -18.8%.
`CS(=O)(=O)N(CC(=O)NCCSc1ccccc1)c1cc(C(F)(F)F)ccc1Cl` gave Marburg entry inh -18.2%[46.1 µM], HCMV inh 3.6, VACV mCherry inh -1.0%, VACV Venus inh -7.4% and Lassa entry inh 6.8%[46.1 µM].
For COc1cccc2sc(Nc3nnc(-c4cccs4)o3)nc12 the results were Marburg entry inh inconclusive, HCMV inh -86.2*, HCV inh inconclusive, VACV mCherry inh inconclusive, VACV Venus inh inconclusive and Lassa entry inh inconclusive.
Screening CC(C)CNC(=S)Nc1ccc(Oc2ccccc2)cc1 returned Marburg entry inh inconclusive, HCMV inh -62.7*, HCV inh inconclusive, VACV mCherry inh -2.5%, VACV Venus inh -21.4% and Lassa entry inh -20.2%.

Compound activity as filed in PubChem BioAssay.
